Reference: the supplement of paper PMC10849652
Targets with a hit are over-represented here; the source holds about 7,900 in all. About 0.6% of all pairs of compound and target were hits.

compound: COc1cccc2cc(-c3nc([C@H]4CC[C@H](C(=O)O)CC4)n4ncnc(N)c34)[nH]c12; experiment: log2 fold change, soluble protein after heating vs DMSO (PISA); higher = thermal stabilisation; K562 cells, 10 uM, 30 min; active = over 0.2 and 3.5 SD of the protein, either way, in both replicates (recomputed)
Outline: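 Values are thermal stability changes relative to control samples and are taken from duplicates. They are stated as log2 fold changes. Before quantification by TMTpro 16plex LC-MS/MS with equalised channel sums, K562 cells at 2×10^6 cells/mL were treated with 10 μM compound for 30 min, heated in aliquots for 3 min across 48°C-58°C, pooled, extracted in PBS with 0.5% NP-40 at 4°C, and centrifuged at 21,000xg for 90 min to give the soluble supernatant.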

Sequence of UniProt P54709 (P54709 whole entry, looked up): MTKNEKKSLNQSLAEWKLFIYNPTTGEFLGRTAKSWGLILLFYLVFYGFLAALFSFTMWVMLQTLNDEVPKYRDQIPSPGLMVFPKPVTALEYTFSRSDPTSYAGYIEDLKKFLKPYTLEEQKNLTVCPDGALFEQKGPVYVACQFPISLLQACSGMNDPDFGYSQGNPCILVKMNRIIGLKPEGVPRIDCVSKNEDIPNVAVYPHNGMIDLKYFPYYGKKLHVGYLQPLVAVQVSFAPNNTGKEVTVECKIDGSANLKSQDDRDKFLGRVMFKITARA
Sequence of UniProt P02749 (P02749 whole entry, looked up): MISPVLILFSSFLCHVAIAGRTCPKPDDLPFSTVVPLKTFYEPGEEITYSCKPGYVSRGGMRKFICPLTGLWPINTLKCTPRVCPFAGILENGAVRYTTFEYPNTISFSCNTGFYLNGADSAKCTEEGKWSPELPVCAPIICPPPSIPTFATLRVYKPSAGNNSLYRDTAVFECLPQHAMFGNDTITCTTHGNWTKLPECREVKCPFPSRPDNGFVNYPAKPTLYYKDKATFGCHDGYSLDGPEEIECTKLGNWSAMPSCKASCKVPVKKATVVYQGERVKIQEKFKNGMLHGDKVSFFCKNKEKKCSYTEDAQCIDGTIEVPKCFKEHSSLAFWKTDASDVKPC
Sequence of UniProt Q14457 (Q14457 whole entry, looked up): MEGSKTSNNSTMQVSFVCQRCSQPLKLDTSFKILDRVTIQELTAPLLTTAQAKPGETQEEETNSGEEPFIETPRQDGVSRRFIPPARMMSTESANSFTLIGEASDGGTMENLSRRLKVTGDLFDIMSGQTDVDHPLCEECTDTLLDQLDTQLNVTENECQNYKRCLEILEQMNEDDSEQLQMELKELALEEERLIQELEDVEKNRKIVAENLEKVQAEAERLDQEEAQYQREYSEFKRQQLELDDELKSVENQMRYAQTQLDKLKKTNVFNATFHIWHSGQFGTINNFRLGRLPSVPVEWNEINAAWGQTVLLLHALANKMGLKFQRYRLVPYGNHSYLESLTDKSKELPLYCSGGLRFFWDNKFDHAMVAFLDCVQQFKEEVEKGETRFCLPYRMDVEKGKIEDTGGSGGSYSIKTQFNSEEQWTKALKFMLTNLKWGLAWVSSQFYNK
Sequence of UniProt O60566 (O60566 whole entry, looked up): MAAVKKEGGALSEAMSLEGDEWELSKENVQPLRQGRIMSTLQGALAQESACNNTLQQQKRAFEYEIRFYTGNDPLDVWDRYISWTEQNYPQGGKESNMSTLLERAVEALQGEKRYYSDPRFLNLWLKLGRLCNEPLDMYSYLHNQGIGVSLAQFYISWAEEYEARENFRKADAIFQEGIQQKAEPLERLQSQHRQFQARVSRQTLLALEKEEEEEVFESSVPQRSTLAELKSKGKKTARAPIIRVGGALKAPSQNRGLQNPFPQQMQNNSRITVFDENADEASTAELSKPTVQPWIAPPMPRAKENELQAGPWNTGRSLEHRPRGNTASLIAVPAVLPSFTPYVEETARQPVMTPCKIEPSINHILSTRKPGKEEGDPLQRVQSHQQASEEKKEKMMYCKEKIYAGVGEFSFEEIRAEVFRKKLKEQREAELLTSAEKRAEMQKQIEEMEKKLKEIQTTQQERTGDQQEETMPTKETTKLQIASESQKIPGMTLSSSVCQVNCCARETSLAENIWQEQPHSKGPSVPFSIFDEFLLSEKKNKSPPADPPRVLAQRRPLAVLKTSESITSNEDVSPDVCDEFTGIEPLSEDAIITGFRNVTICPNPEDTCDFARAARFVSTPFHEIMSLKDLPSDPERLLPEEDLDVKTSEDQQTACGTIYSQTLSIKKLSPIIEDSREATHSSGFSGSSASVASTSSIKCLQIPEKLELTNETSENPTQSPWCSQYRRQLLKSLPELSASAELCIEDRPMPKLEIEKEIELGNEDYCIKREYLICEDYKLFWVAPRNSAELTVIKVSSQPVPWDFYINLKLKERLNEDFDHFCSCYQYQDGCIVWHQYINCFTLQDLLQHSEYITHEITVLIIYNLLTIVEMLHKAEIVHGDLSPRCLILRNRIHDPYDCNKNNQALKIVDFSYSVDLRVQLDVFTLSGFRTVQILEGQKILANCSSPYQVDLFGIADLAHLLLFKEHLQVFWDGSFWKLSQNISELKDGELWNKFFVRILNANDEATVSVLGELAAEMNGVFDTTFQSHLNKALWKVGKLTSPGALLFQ
Sequence of UniProt Q9BRQ8 (Q9BRQ8 whole entry, looked up): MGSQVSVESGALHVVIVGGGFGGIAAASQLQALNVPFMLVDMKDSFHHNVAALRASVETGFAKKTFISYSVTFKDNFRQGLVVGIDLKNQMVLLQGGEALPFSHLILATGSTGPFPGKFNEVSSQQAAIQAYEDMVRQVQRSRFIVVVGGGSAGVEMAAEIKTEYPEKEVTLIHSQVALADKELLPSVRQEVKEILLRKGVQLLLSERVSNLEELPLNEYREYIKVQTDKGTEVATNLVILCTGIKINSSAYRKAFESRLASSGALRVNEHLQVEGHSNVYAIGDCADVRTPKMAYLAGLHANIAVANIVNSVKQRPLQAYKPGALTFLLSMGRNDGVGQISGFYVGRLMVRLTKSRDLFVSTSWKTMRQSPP
Sequence of UniProt Q9UKV3 (Q9UKV3 whole entry, looked up): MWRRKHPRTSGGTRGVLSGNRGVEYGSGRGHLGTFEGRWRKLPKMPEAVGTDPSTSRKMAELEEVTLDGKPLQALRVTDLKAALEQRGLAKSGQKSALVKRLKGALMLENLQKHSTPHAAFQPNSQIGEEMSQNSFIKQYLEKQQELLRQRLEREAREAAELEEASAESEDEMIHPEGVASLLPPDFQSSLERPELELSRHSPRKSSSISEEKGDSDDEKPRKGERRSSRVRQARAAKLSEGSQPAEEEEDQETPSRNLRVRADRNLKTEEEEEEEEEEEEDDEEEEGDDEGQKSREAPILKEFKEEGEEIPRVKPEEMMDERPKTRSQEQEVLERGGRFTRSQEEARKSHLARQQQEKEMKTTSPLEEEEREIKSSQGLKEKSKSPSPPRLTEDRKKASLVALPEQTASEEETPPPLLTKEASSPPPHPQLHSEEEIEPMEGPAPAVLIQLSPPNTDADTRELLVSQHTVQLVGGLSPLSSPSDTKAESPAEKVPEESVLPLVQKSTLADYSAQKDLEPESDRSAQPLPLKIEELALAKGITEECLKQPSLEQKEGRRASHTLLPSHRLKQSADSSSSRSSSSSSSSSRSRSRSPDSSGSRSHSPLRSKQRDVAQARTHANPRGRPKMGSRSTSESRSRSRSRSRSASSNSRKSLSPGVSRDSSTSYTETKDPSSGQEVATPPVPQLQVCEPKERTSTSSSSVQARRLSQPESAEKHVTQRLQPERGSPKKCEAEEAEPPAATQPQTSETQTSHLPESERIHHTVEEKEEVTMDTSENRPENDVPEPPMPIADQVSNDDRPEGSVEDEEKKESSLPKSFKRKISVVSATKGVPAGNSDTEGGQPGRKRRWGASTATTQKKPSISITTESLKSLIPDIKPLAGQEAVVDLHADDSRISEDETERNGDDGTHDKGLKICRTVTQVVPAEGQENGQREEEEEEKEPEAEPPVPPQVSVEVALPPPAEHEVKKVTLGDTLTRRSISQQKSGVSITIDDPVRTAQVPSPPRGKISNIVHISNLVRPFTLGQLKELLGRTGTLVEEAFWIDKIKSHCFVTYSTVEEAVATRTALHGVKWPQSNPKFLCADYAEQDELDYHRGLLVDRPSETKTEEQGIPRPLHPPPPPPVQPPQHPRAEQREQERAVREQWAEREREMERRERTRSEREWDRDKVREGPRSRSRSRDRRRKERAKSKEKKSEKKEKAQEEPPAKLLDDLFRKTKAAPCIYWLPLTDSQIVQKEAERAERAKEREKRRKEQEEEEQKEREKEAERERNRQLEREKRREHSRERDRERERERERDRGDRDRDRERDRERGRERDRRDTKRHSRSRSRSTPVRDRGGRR
Sequence of UniProt Q15059 (Q15059 whole entry, looked up): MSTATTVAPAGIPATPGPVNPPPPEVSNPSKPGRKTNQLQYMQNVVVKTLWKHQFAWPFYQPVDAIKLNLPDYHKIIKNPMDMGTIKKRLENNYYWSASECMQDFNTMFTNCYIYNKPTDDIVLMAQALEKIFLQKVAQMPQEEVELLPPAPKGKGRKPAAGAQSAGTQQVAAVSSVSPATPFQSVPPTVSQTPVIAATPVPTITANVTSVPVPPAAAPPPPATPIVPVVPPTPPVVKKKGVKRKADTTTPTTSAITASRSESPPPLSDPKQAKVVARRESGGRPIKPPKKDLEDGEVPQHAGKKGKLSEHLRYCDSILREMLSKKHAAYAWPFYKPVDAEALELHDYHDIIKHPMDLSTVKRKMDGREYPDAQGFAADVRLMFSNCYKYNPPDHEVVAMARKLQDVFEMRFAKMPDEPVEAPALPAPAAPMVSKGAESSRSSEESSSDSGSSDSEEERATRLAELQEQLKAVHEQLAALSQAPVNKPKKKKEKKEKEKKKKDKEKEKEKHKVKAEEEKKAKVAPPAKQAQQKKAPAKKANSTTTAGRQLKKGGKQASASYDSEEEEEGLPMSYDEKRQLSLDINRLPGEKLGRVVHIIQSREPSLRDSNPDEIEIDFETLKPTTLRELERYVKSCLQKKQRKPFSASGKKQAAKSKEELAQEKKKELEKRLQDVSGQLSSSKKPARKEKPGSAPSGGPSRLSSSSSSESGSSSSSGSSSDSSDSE
Sequence of UniProt Q10589 (Q10589 whole entry, looked up): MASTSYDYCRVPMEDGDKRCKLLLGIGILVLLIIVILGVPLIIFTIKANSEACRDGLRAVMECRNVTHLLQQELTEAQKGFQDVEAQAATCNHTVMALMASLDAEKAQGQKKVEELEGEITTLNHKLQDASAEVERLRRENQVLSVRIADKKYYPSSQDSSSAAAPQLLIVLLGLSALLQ
Sequence of UniProt Q9UHQ4 (Q9UHQ4 whole entry, looked up): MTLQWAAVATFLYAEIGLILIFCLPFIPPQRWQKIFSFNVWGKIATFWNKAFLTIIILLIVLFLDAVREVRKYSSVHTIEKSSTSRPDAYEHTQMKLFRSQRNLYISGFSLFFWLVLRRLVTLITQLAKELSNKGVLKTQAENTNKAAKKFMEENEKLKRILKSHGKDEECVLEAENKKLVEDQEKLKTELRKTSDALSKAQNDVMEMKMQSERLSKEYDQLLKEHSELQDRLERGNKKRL

log2 fold change, inactive:
BLVRB (UniProt P30043) 0.015
ARL3 (UniProt P36405) 0.047
AGRN (UniProt O00468) 0.037
AARS2 (UniProt Q5JTZ9) 0.047
AP2A2 isoform 2 (UniProt O94973) 0
ATOX1 (UniProt O00244) -0.07
ATP6V0A1 isoform 3 (UniProt Q93050) -0.21
ALG3 (UniProt Q92685) 0
APOH (UniProt P02749) 0.529
ATP12A isoform 2 (UniProt P54707) 0.043
AGPS (UniProt O00116) 0.048
ATP1A1 (UniProt P05023) 0.054
BZW2 (UniProt Q9Y6E2) 0.023
ACIN1 (UniProt Q9UKV3) 0.006
BMP2K (UniProt Q9NSY1) 0.111
AIFM2 (UniProt Q9BRQ8) 0.061
ATP1B3 (UniProt P54709) 0.092
BECN1 (UniProt Q14457) -0.045
ATP6V1H (UniProt Q9UI12) -0.073
ATAD3B (UniProt Q5T9A4) -0.136
ADRM1 (UniProt Q16186) -0.045
BRD3 (UniProt Q15059) -0.002
ASNS (UniProt P08243) 0.034
AGPAT3 isoform 3 (UniProt Q9NRZ7) 0.005
BUB1B isoform 3 (UniProt O60566) -0.098
ARMC8 (UniProt Q8IUR7) -0.016
BCAP29 isoform 2 (UniProt Q9UHQ4) 0.035
ATG4B isoform 2 (UniProt Q9Y4P1) -0.082
BST2 (UniProt Q10589) 0.007
AKAP8 (UniProt O43823) 0.067
BZW1 isoform 3 (UniProt Q7L1Q6) -0.13
ANKRD29 (UniProt Q8N6D5) -0.08
AGPAT5 (UniProt Q9NUQ2) 0.071
ASH2L (UniProt Q9UBL3) -0.014
AGPAT1 (UniProt Q99943) 0.021
